Experiment [1] is described as follows: ATG_E_Box_CIS: Attagene CIS-FACTORIAL HepG2 Assay for human Enhancer Box (E-box) (AID 2282936). To be noted: HepG2 E-box cis-reporter transcription, actives raise or lower the signal. In short, it runs like this: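 Multiplexed CIS reporter system in transiently transfected HepG2 cells measures native transcription factor activity. Reporter RNA after 24 h exposure is profiled by RT-PCR-capillary electrophoresis.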

A short description of experiment [2]: ATG_M_61_CIS: Attagene CIS-FACTORIAL HepG2 Assay for M61 Transcription Factor (Internal Marker) (AID 2282937). To be noted: HepG2 Attagene CIS-FACTORIAL M61 internal marker reporter; actives raise or lower the signal. The essentials:
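Multiplexed reporter mRNA assay, HepG2 human hepatoma cells, 24 h treatment. Signal: FAM-labelled, HpaI-digested RT-PCR fragments by CE. Fit: bidirectional, baseline DMSO.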

A short description of experiment [3]: ATG_EGR_CIS: Attagene CIS-FACTORIAL HepG2 Assay for human Early Growth Response 1 (EGR1) (AID 2282938). To be noted: HepG2 Attagene CIS-FACTORIAL EGR reporter mRNA; actives raise or lower the signal. In short, it runs like this:
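Multiplexed cis-reporter system in human hepatoma HepG2 cells, transiently transfected. Cells are dosed for 24 h; reporter transcripts are amplified, fluorescently tagged and sized by capillary electrophoresis, with DMSO as negative control.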

A short description of experiment [4]: ATG_M_19_CIS: Attagene CIS-FACTORIAL HepG2 Assay for M19 Transcription Factor (Internal Marker) (AID 2282939). The conditions noted are these: HepG2 Attagene CIS-FACTORIAL M19 internal marker reporter; actives raise or lower the signal. In short, it runs like this: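 HepG2 cells transiently transfected with cis-regulated multiple reporter transcription units were dosed for 24 h; reporter mRNA was quantified by RT-PCR, 6-FAM primer-extension labelling, HpaI digestion and capillary electrophoresis, with bidirectional fitting against DMSO baseline.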

Experiment [5] is described as follows: ATG_ERE_CIS: Attagene CIS-FACTORIAL HepG2 Assay for Estrogen Response Element (ERE) (AID 2282940). The conditions noted are these: HepG2 ERE cis-reporter, Attagene RNA transcript; actives raise or lower the signal. In short, it runs like this: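 HepG2 cells transiently transfected with cis-promoter-driven multiplexed reporter transcription units report endogenous TF activity. After 24 h compound exposure, reporter mRNA is quantified by RT-PCR with capillary electrophoresis fluorescence; bidirectional fitting versus DMSO baseline.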

The nature of experiment [6]: ATG_Ets_CIS: Attagene CIS-FACTORIAL HepG2 Assay for human Erythroblast Transformation Specific (ETS) (AID 2282941). To be noted: HepG2 ETS cis-reporter transcription, actives raise or lower the signal. The essentials: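 After transient cis-reporter transfection, HepG2 cells receive test chemical for 24 h. Reporter mRNA levels, measured by RT-PCR and capillary electrophoresis fluorescence, are analysed bidirectionally relative to the DMSO baseline.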

In experiment [7] the target is Hepatocyte nuclear factor 3-beta (Homo sapiens) (UniProt Q9Y261). Description: ATG_FoxA2_CIS: Attagene CIS-FACTORIAL HepG2 Assay for human Forkhead box A2 (FOXA2) (AID 2282942). The conditions noted are these: HepG2 cis-reporter transcription factor activity, 24 h; actives raise or lower the signal. The essentials:
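Multiplexed cis-element reporter assay in transiently transfected HepG2. Twenty-four hours post-dosing, RNA was reverse-transcribed, amplified, FAM-labelled, HpaI-digested and separated by CE. Activity gain or loss relative to DMSO.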

Experiment [8] can be described thus: ATG_FoxO_CIS: Attagene CIS-FACTORIAL HepG2 Assay for human Forkhead box O (FoxO) (AID 2282943). The conditions noted are these: HepG2 Attagene cis-reporter, FoxO element, mRNA; actives raise or lower the signal. The essentials: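 Values reflect reporter mRNA induction or loss in HepG2 cells 24 h post-dosing, fitted bidirectionally with DMSO as negative control and baseline. Detection used RT-PCR and fluorescence capillary electrophoresis.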

The nature of experiment [9]: ATG_GATA_CIS: Attagene CIS-FACTORIAL HepG2 Assay for human GATA Binding Protein (AID 2282944). The conditions noted are these: HepG2 GATA cis-element reporter, Attagene multiplex mRNA; actives raise or lower the signal. The essentials: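 HepG2 cells transiently transfected with multiplexed cis-element reporter units reflecting endogenous transcription factor activity; reporter mRNA measured after 24 h dosing by RT-PCR, 6-FAM labeling, HpaI digestion and capillary electrophoresis. Bidirectional fitting versus DMSO baseline.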

Experiment [10] in a line: ATG_GLI_CIS: Attagene CIS-FACTORIAL HepG2 Assay for human Zinc Finger Protein GLI1 (AID 2282945). The conditions noted are these: HepG2, Attagene cis-factorial reporter mRNA, GLI element; actives raise or lower the signal. In short, it runs like this: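 HepG2 cells transiently transfected with cis-promoter multiplexed reporter units report endogenous transcription factor activity. After 24 h chemical exposure, reporter mRNA was quantified by RT-PCR, 6-FAM labelling, HpaI digestion and capillary electrophoresis, with bidirectional fitting against DMSO.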

Experiment [11] is described as follows: ATG_GRE_CIS: Attagene CIS-FACTORIAL HepG2 Assay for human Glucocorticoid Response Elements (GRE) (AID 2282947). The conditions noted are these: HepG2 GRE cis-reporter, Attagene multiplex mRNA; actives raise or lower the signal. The essentials: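 Following 24 h chemical exposure of transiently transfected HepG2 cells, total RNA was reverse-transcribed and reporter cDNA amplified, fluorescently labelled and sized by capillary electrophoresis. Signal gain or loss was fitted relative to DMSO vehicle.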

Experiment [12] in a line: ATG_ISRE_CIS: Attagene CIS-FACTORIAL HepG2 Assay for human Interferon Regulatory Factor 1 (IRF1) binding to an Interferon-Stimulated Response Element (ISRE) (AID 2282948). To be noted: HepG2 ISRE cis-reporter (Attagene), mRNA transcription readout; actives raise or lower the signal. The essentials: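 Quantitation relies on labelled RT-PCR fragments separated by capillary electrophoresis. Human HepG2 cells bearing cis-promoter reporter constructs were treated 24 h; DMSO served as baseline for bidirectional fitting.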

A short description of experiment [13]: ATG_M_32_CIS: Attagene CIS-FACTORIAL HepG2 Assay for M32 Transcription Factor (Internal Marker) (AID 2282949).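 Note: background control marker of the multiplexed CIS panel rather than a real target.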 The conditions noted are these: HepG2 Attagene cis-factorial M32 reporter, mRNA; actives raise or lower the signal. The essentials: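 HepG2 cells transiently transfected with multiplexed cis-regulated reporter units, dosed 24 h. Reporter mRNA quantified by RT-PCR, 6-FAM labelling, HpaI digestion and capillary electrophoresis; bidirectional fit vs DMSO.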

A short description of experiment [14]: ATG_M_06_CIS: Attagene CIS-FACTORIAL HepG2 Assay for M06 Transcription Factor (Internal Marker) (AID 2282950). To be noted: HepG2 Attagene CIS-FACTORIAL M06 internal marker reporter; actives raise or lower the signal. The essentials:
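HepG2 cells transiently transfected with cis-regulated multiple reporter transcription units were exposed to chemical for 24 h; reporter mRNA was quantified by RT-PCR, 6-FAM primer labelling, HpaI digestion and capillary electrophoresis, fitted bidirectionally against DMSO.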

The target of experiment [15] is Hepatocyte nuclear factor 6 (Homo sapiens) (UniProt Q9UBC0). Description: ATG_HNF6_CIS: Attagene CIS-FACTORIAL HepG2 Assay for human Hepatocyte Nuclear Factor 6 (HNF6) (AID 2282952). To be noted: HepG2 Attagene cis-factorial HNF6 reporter transcription; actives raise or lower the signal. The essentials: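 HepG2 cells transiently transfected with cis-element-driven multiplexed reporter units measuring endogenous transcription factor activity. After 24 h exposure, reporter mRNA quantified by RT-PCR, FAM-labelled fragments and capillary electrophoresis; bidirectional fitting versus DMSO.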
Hepatocyte nuclear factor 6 (Homo sapiens), sequence (Q9UBC0 whole entry, looked up, the tested form may be a part): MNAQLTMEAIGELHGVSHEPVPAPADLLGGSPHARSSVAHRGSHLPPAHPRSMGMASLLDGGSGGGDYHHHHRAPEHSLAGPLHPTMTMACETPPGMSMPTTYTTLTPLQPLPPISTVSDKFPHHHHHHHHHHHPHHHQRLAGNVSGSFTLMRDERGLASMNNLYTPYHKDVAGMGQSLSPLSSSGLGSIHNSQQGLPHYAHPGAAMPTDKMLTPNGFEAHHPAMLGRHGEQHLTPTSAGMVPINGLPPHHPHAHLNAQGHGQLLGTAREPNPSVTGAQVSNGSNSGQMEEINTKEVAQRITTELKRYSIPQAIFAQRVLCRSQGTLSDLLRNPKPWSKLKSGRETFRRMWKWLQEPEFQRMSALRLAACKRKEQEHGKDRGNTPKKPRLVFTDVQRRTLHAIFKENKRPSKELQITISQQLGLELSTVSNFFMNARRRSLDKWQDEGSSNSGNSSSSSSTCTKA

Experiment [16] addresses Heat shock factor protein 1 (Homo sapiens) (UniProt Q00613). Description: ATG_HSE_CIS: Attagene CIS-FACTORIAL HepG2 Assay for human Heat Shock Transcription Factor 1 (HSE) (AID 2282953). To be noted: HepG2 HSE cis-reporter, Attagene RNA transcription; actives raise or lower the signal. In short, it runs like this:
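HepG2 cells transiently transfected with multiple reporter transcription units under cis-regulatory promoter control, measuring endogenous transcription factor activity. After 24 h chemical exposure, reporter mRNA quantified by RT-PCR, fluorescent labelling, HpaI digestion and capillary electrophoresis; bidirectional fit versus DMSO.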

The nature of experiment [17]: ATG_MRE_CIS: Attagene CIS-FACTORIAL HepG2 Assay for human Metal Responsive Element (MRE) (AID 2282954). The conditions noted are these: HepG2 MRE cis-reporter transcription, Attagene multiplex; actives raise or lower the signal. The essentials:
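Step one: transfect HepG2 with cis-regulated reporter units. Step two: dose 24 h. Step three: isolate RNA, RT-PCR, 6-FAM label, HpaI digest, capillary electrophoresis. Fit bidirectionally to DMSO.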

Experiment [18] can be described thus: ATG_PBREM_CIS: Attagene CIS-FACTORIAL HepG2 Assay for human Phenobarbital-responsive Enhancer Module (PBREM) (AID 2282955). To be noted: HepG2 PBREM cis-reporter, Attagene multiplexed transcription; actives raise or lower the signal. The essentials:
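Multiplexed cis-reporter readout in human hepatoma HepG2 cells; PBREM-regulated transcript quantified after 24 h exposure by fluorescent RT-PCR fragment analysis. Signal changes up or down fitted relative to DMSO.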

Experiment [19] deals with Paired box protein Pax-6 (Homo sapiens) (UniProt P26367). Briefly: ATG_Pax6_CIS: Attagene CIS-FACTORIAL HepG2 Assay for human Paired Box 6 (PAX6) (AID 2282956). The conditions noted are these: HepG2 CIS-FACTORIAL PAX6 reporter transcription, RNA readout; actives raise or lower the signal. In short, it runs like this: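 After twenty-four hours of chemical exposure, transfected HepG2 cells are harvested for RNA. Cis-promoter reporter transcripts are amplified, fluorescently labelled and sized by capillary electrophoresis, with gain and loss of signal scored against DMSO.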
Paired box protein Pax-6 (Homo sapiens), sequence (P26367 whole entry, looked up): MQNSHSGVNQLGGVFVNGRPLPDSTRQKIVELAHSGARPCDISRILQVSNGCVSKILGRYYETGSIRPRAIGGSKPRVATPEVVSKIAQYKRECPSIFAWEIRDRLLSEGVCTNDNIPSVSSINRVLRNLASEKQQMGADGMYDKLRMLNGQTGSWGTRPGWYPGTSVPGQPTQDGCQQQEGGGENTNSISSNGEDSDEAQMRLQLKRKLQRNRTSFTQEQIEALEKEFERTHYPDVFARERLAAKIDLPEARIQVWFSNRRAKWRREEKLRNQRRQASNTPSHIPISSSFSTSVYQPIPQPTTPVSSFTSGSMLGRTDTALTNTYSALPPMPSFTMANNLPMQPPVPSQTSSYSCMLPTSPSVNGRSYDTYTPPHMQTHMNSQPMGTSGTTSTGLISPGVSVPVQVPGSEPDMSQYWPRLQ

Experiment [20] has as its target Hypoxia-inducible factor 1-alpha (Homo sapiens) (UniProt Q16665). Description: ATG_HIF1a_CIS: Attagene CIS-FACTORIAL HepG2 Assay for human Hypoxia Inducible Factor 1 (HIF1A) (AID 2282951). To be noted: HepG2 Attagene cis-factorial HIF1a reporter transcription; actives raise or lower the signal. In short, it runs like this:
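Cis-element reporter constructs were transiently transfected into HepG2 cells, which were treated for 24 h; reporter RNA was reverse-transcribed, amplified, labelled and resolved by capillary electrophoresis.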

Values joined by “and” are separate entries in the source; they are usually repeats but may differ in a detail not shown here. Equal values may be shown once. Some compounds were tested as several samples or in several runs, with calls that do not always agree. Active and inactive are the calls of the source. Rule for the calls: active = hit-call score of the fitted dose curve at least 0.9, where 1 is the maximum; inactive = score below 0.9.

The AC50 is the concentration at which the activity in the assay is half-maximal.

Heat shock factor protein 1 (Homo sapiens), sequence (Q00613 whole entry, looked up): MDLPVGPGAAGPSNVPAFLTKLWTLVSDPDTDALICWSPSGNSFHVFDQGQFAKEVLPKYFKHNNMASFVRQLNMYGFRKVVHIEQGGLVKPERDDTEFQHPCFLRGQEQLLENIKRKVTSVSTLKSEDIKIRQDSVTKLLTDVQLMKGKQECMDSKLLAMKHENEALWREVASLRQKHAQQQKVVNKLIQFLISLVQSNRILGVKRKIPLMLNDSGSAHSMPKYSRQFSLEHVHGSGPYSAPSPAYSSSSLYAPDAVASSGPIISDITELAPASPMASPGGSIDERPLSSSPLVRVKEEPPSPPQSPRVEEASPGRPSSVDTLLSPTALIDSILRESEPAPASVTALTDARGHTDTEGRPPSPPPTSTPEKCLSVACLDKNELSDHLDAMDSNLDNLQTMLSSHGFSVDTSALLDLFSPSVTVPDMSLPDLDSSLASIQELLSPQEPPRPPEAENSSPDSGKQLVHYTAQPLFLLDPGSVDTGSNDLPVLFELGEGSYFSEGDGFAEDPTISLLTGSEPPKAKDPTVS
Hepatocyte nuclear factor 3-beta (Homo sapiens), sequence (Q9Y261 whole entry, looked up): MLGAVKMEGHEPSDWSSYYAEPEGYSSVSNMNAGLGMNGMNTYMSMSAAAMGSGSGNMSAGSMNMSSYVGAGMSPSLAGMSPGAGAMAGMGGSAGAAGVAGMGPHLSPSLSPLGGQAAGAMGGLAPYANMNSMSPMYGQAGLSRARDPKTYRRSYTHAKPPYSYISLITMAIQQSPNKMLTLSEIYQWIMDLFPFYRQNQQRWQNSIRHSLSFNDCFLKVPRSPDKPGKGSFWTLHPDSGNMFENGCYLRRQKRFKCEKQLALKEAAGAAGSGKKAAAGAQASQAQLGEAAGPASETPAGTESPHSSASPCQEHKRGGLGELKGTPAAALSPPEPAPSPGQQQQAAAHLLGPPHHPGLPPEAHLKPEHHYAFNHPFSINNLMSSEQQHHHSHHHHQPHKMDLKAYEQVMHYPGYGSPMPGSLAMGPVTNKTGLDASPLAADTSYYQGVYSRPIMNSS
Hypoxia-inducible factor 1-alpha (Homo sapiens), sequence (Q16665 whole entry, looked up): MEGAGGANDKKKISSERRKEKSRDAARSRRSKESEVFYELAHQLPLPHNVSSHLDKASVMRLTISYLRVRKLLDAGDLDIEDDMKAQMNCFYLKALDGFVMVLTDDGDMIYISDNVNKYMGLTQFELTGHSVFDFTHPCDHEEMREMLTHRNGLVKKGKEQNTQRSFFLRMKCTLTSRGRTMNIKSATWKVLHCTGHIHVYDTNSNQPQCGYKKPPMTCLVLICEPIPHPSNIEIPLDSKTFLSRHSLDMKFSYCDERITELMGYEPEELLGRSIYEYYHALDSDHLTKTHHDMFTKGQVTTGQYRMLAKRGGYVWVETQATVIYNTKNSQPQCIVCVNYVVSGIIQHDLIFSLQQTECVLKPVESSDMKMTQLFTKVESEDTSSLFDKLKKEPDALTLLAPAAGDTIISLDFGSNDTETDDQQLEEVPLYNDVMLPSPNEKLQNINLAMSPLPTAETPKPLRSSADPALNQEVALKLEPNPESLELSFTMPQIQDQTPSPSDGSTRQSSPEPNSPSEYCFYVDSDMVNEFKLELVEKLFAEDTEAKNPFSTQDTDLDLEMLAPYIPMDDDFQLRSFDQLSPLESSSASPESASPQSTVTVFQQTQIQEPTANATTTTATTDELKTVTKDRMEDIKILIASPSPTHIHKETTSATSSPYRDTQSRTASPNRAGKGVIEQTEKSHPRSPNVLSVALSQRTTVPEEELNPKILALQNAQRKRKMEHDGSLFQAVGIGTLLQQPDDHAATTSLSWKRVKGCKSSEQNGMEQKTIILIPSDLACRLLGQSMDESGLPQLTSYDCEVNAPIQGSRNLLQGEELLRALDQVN

In the case of `Clc1ccc(C(c2ccccc2Cl)C(Cl)(Cl)Cl)cc1` (stereo not drawn), the result in experiment [1], in [2], in experiment [3], in experiment [4], in experiment [6] and in [7] was inactive. In addition, the outcome in experiment [8], in experiment [9], in experiment [10], in [11], in experiment [12] and in experiment [13] was inactive. Besides, the call in [14], in [15], in experiment [16], in [17], in experiment [18] and in experiment [19] was inactive. Moreover, the AC50 is 874 nM (active) [middle of 4 runs] in experiment [5]; 135 µM (active) in [7]; 70.5 µM (active) and 82.3 µM (active) in experiment [12]; 50.7 µM (active) and 94.6 µM (active) in experiment [16]; 70.5 µM (active) and 36.9 µM (active) in [17]; 70.5 µM (active) in experiment [19].
As to `c1ccc(-c2ccccc2)cc1`, the outcome in experiment [1], in experiment [2], in experiment [3], in experiment [4], in experiment [6] and in experiment [7] was inactive. Besides, the outcome in [8], in experiment [9], in experiment [10], in experiment [11], in [13] and in experiment [14] was inactive. For the same compound, the result in experiment [20], in experiment [15], in experiment [16], in experiment [17] and in experiment [19] was inactive. In addition, the AC50 in experiment [5] was 81.8 µM (active); in experiment [12], 110 µM (active).
As for `CC#Cc1cc(C)nc(Nc2ccccc2)n1`, the AC50 is 140 µM (active) in experiment [1], 67.5 µM (active) in [3], 68.2 µM (active) in experiment [17] and 68.1 µM (active) in [19]. For the same compound, the outcome in experiment [2], in [4], in [5], in experiment [6], in [7] and in [8] was inactive. For the same compound, the compound was called inactive in experiment [9], in experiment [10], in experiment [11], in [12], in experiment [13] and in [14]. In addition, the outcome in [20], in experiment [15], in experiment [16] and in experiment [18] was inactive.

The values are drawn from PubChem BioAssay (EPA / NIEHS).
